# Assay results from PubChem BioAssay (NCATS).
# Inconclusive results are not listed. A call without a number means that no potency is given here. The source made the active and inactive calls. Unless noted, the call rests on the fitted dose curve; in most records, active means well fitted curve in the direction sought with a large enough effect; inconclusive means small, poorly fitted or top-dose-only effect, or another doubt; inactive means no such curve, though single readings can be large; an effect the other way counts as inactive or inconclusive.
# Columns and labels:
# [1] = qHTS assay for measurement of the activity of small molecule inhibitors on Zika virus induced Caspase-3 activity in human iPSC derived neural progenitor cells (hNPCs) (AID 1224857); further: nearly all actives have a fitted effect of over 65% in size
# Procedure, shortened: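 Cells were plated at 350 per well and grown 16 to 20 hours. Compound pretreatment lasted one hour, after which ZIKV (2 FFU/cell) was added for 6 hours. Percent inhibition was normalized between uninfected and infected controls.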
# [2] = qHTS assay for measurement of the activity of small molecule inhibitors on Zika virus induced Caspase-3 activity in human astrocytoma cells (AID 1224859)
# Procedure, shortened: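 Percent inhibition of virus-induced caspase-3/7 signal is calculated against uninfected and ZIKV-infected control cells. Cells are SNB-19, infected at 2 FFU/cell for 6 h after 1 h compound exposure.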
# [3] = P-glycoprotein substrates identified in KB-8-5-11 adenocarcinoma cell line, qHTS therapeutic library screen (AID 1346987); further: nearly all actives have a fitted effect of over 65% in size; further: potency means the concentration at half of the fitted maximal effect
# Procedure, shortened: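 Luminescence from CellTiter-Glo, read 5 min after addition, quantified survival of KB-8-5-11 (P-gp-overexpressing) cells exposed to compounds for 72 h. AC50 was derived from concentration-response curves.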
# [4] = NS1 protein of Zika virus - qHTS assay to identify small molecule inhibitors in human HEK 293 cells (AID 1347053); further: series mostly up to about 46 µM; nearly all actives have a fitted effect of over 55% in size
# Procedure, shortened: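 In this cell-based screen, HEK 293 cultures received compound for one hour before Zika MR766 at MOI = 0.5. NS1 was quantified 24 hours later by TR-FRET, normalized to virus-free wells and infected wells.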
# [5] = qHTS assay to identify small molecule inhibitors of chordoma cells - UCH-2 (AID 1259356); further: series mostly up to about 46 µM
# [6] = qHTS assay to identify small molecule inhibitors of chordoma cells - UCH-1 (AID 1259355); further: nearly all actives have a fitted effect of over 55% in size
# Procedure, shortened: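 Screening used approved and investigational drugs in 15-point titration against 800 seeded cells per well. A fixed combination of auranofin with camptothecin, doxorubicin, rubitecan and topotecan followed compound addition, and growth was scored by CellTiter-Glo after 48hr.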
# [7] = Natriuretic polypeptide receptor (hNpr1) antagonism - Pilot counterscreen GloSensor control cell line (AID 1347045; calls by dose curve; further: series mostly up to about 38 µM)
# Procedure, shortened: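 Cells were first seeded and incubated overnight at 37C, then loaded with 2% GloSensor substrate for 2 h. Compounds were added for 30 min at room temperature, followed by a baseline read, 50 uM SNP and a final read after 20 min.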
# [8] = target: Atrial natriuretic peptide receptor 1 (Homo sapiens) (UniProt P16066); assay: Natriuretic polypeptide receptor (hNpr1) antagonism - Pilot screen (AID 1347049; calls by dose curve;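 further: agonist-evoked cGMP luminescence read 20 min after hNppA addition; series mostly up to about 58 µM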)
# Procedure, shortened: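 cGMP-sensor HEK293/hNpr1 cells, 1500/well, plated overnight at 37C. 2% GloSensor reagent, 2 h RT. Compound (23 nL pin transfer) 30 min RT, baseline luminescence pre-read. 0.1 nM hNppA, 20 min RT, post-read.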
# [9] = target: Atrial natriuretic peptide receptor 2 (Homo sapiens) (UniProt P20594); assay: Natriuretic polypeptide receptor (hNpr2) antagonism - Pilot subtype selectivity assay (AID 1347050; calls by dose curve)
# Procedure, shortened: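 Luminescence from a genetically encoded cGMP luciferase biosensor in hNpr2-expressing HEK293 cells is read before and 20 min after adding 1 nM hNppC. Test compounds, in interplate 1:5 titrations, are added 30-50 min ahead of the agonist.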
# Atrial natriuretic peptide receptor 2 (Homo sapiens), sequence (P20594 whole entry, looked up): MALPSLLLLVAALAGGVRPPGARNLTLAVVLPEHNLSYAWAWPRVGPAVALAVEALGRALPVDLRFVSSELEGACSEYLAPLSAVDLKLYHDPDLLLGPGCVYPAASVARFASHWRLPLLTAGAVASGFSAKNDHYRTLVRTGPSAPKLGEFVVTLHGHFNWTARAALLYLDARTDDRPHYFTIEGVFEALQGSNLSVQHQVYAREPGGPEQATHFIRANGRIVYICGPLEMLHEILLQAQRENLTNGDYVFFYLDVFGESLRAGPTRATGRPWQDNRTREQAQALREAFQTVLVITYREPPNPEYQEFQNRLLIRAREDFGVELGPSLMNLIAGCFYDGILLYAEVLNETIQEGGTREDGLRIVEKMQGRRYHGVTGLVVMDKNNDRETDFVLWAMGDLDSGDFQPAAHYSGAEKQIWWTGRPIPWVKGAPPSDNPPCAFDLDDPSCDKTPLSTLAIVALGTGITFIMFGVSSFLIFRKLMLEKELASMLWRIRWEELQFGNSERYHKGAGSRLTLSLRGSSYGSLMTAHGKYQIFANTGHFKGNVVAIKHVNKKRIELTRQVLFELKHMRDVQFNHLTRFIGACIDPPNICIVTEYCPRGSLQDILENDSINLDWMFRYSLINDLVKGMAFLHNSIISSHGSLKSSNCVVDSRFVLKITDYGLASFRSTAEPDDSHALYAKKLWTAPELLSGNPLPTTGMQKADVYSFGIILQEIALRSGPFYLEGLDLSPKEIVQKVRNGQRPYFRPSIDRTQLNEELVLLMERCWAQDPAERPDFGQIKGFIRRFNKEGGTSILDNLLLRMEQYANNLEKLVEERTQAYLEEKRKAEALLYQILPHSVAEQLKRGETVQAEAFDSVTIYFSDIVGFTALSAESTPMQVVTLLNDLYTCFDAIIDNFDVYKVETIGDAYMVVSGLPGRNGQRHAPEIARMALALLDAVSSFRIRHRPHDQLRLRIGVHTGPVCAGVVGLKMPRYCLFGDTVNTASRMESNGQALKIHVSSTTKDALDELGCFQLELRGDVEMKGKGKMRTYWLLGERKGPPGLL
# Atrial natriuretic peptide receptor 1 (Homo sapiens), sequence (P16066 whole entry, looked up): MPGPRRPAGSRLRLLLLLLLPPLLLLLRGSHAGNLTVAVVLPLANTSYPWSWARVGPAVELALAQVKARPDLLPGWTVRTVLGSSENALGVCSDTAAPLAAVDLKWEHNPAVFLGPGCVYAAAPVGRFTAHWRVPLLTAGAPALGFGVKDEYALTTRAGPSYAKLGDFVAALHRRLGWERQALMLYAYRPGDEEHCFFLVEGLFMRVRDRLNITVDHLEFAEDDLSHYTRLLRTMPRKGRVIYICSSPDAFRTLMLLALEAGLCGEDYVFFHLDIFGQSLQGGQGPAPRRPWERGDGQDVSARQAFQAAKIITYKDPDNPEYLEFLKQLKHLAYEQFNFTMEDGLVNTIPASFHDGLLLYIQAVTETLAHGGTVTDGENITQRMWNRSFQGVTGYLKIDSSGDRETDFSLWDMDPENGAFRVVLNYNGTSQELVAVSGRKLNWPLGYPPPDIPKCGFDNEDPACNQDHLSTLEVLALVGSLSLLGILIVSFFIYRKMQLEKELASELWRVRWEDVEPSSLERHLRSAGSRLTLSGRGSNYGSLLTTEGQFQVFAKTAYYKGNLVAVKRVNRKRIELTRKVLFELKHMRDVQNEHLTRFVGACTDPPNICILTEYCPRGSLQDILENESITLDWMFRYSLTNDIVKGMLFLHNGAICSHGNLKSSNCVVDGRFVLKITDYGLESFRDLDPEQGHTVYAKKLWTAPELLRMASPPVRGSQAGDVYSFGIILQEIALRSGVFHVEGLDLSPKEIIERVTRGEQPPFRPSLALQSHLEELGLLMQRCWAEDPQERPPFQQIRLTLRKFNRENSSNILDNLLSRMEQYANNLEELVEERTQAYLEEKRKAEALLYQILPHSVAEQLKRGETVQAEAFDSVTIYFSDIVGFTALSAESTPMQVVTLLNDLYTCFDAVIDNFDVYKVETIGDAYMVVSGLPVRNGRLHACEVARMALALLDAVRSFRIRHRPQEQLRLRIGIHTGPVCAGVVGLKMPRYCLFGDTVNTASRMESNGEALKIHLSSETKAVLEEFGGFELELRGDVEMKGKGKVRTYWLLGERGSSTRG
compound,measurement,setting,value
Cc1nc2n(c(=O)c1CCN1CCC(c3noc4cc(F)ccc34)CC1)CCC[C@H]2O,outcome,[1],inactive
same,outcome,[2],inactive
same,Potency,[3],inactive
same,Potency,[4],inactive
CC(C)(CO)[C@@H](O)C(=O)NCCCO,outcome,[1],inactive
same,outcome,[2],inactive
same,Potency,[4],inactive
Cc1onc(-c2c(Cl)cccc2Cl)c1C(=O)N[C@@H]1C(=O)N2[C@@H]1SC(C)(C)[C@@H]2C(=O)O,outcome,[1],inactive
same,outcome,[2],inactive
same,Potency,[3],inactive
same,Potency,[4],inactive
O=C1[C@H]2CCCC[C@H]2C(=O)N1CCCCN1CCN(c2nsc3ccccc23)CC1,outcome,[1],inactive
same,outcome,[2],inactive
same,Potency,[5],inactive
same,Potency,[4],inactive
Cc1ccccc1C(=O)Nc1ccc(C(=O)N2CCCC(N(C)C)c3ccccc32)cc1 (configuration not stated),outcome,[1],inactive
same,outcome,[2],inactive
same,Potency,[3],5.8 µM (active)
same,Potency,[4],inactive
CCC(C(=O)OCCN(CC)CC)c1ccccc1 (configuration not stated),outcome,[2],inactive
same,Potency,[6],inactive
same,Potency,[3],inactive
same,Potency,[4],inactive
Cc1ccc(O)c2ncccc12,outcome,[2],inactive
same,Potency,[6],inactive
same,Potency,[3],inactive
same,Potency,[4],inactive
C=C(CC)C(=O)c1ccc(OCC(=O)O)c(Cl)c1Cl,outcome,[2],inactive
same,Potency,[5],inactive
same,Potency,[3],inactive
COC(=O)C1=C(C)NC(C)=C(C(=O)O[C@@H]2CCCN(Cc3ccccc3)C2)[C@@H]1c1cccc([N+](=O)[O-])c1,outcome,[2],inactive
same,Potency,[3],20.6 µM (active)
same,Potency,[4],inactive
CCCCCCc1ccc(O)cc1O,outcome,[2],inactive
same,Potency,[6],inactive
same,Potency,[5],inactive
same,Potency,[3],inactive
Cc1c(N(C)CS(=O)(=O)O)c(=O)n(-c2ccccc2)n1C,outcome,[2],inactive
same,Potency,[5],inactive
same,Potency,[3],inactive
same,Potency,[4],inactive
CCCCCCC[N+](CC)(CC)CCCCc1ccc(Cl)cc1,outcome,[2],inactive
same,Potency,[6],inactive
same,Potency,[3],inactive
CC(C)N=C(N)/N=C(\N)Nc1ccc(Cl)cc1,outcome,[2],inactive
same,Potency,[6],inactive
same,Potency,[5],inactive
same,Potency,[3],inactive
same,Potency,[4],inactive
O=C1CCC(c2ccc(-n3ccnc3)cc2)=NN1,outcome,[2],inactive
same,Potency,[6],inactive
same,Potency,[5],inactive
same,Potency,[3],1.46 µM (active)
same,outcome,[7],inactive
same,outcome,[8],inactive
same,outcome,[9],inactive
same,Potency,[4],inactive
CC(=O)Nc1c(I)cc(I)c(C(=O)O)c1I,outcome,[2],inactive
same,Potency,[6],inactive
same,Potency,[5],inactive
same,Potency,[3],inactive
same,Potency,[4],inactive
CC(C)C[C@H]1C(=O)N2CCC[C@H]2[C@]2(O)O[C@](NC(=O)[C@@H]3C=C4c5cccc6[nH]c(Br)c(c56)C[C@H]4N(C)C3)(C(C)C)C(=O)N12,outcome,[2],inactive
same,Potency,[6],inactive
same,Potency,[5],inactive
same,outcome,[8],inactive
same,outcome,[9],inactive
CN1CCC[C@@H]1c1cccnc1,outcome,[2],inactive
same,Potency,[5],inactive
same,Potency,[3],inactive
same,Potency,[4],inactive
Cc1cc2c(cc1CC(=O)c1sccc1S(=O)(=O)Nc1onc(C)c1Cl)OCO2,outcome,[2],inactive
same,Potency,[3],inactive
same,Potency,[4],inactive
Nc1ccc(C(=O)Nc2ccccc2N)cc1,outcome,[2],inactive
same,Potency,[3],16.4 µM (active)
same,Potency,[4],inactive
CC(=O)O[C@H]1C[C@@H]2CC[C@@H]3[C@H](CC[C@@]4(C)[C@H]3C[C@H]([N+]3(C)CCCCC3)[C@@H]4OC(C)=O)[C@@]2(C)C[C@@H]1[N+]1(C)CCCCC1,outcome,[2],inactive
same,Potency,[6],inactive
same,Potency,[5],inactive
same,Potency,[3],inactive
same,outcome,[7],inactive
same,outcome,[8],inactive
same,outcome,[9],inactive
same,Potency,[4],inactive
CNCCC(Oc1ccccc1C)c1ccccc1 (configuration not stated),outcome,[2],inactive
same,Potency,[6],inactive
same,outcome,[7],inactive
same,outcome,[9],inactive
same,Potency,[4],inactive
O=C1OCCN1/N=C/c1ccc([N+](=O)[O-])o1,outcome,[2],inactive
same,Potency,[5],inactive
same,Potency,[3],inactive
same,Potency,[4],inactive
CN(C)CC/C=C1/c2ccccc2COc2ccc(CC(=O)O)cc21,outcome,[2],inactive
same,Potency,[6],inactive
same,Potency,[3],inactive
CCCC1O[C@@H]2C[C@H]3[C@@H]4CCC5=CC(=O)C=C[C@]5(C)[C@H]4[C@@H](O)C[C@]3(C)[C@]2(C(=O)CO)O1 (some centres not stated),outcome,[2],inactive
same,Potency,[5],inactive
same,Potency,[3],inactive
same,outcome,[7],inactive
same,outcome,[8],inactive
same,outcome,[9],inactive
same,Potency,[4],inactive
C[C@]12CC[C@@H]3c4ccc(O)cc4CC[C@H]3[C@@H]1C[C@@H](O)[C@@H]2O,outcome,[2],inactive
same,Potency,[6],inactive
same,Potency,[5],inactive
same,Potency,[3],inactive
same,Potency,[4],inactive
CN(C/C=C/c1ccccc1)Cc1cccc2ccccc12,outcome,[2],inactive
same,Potency,[6],inactive
same,Potency,[5],inactive
same,Potency,[3],inactive
same,Potency,[4],inactive
CC(CCc1ccccc1)NCC(O)c1ccc(O)c(C(N)=O)c1 (configuration not stated),outcome,[2],inactive
same,Potency,[6],inactive
same,outcome,[8],inactive
same,outcome,[9],inactive
same,Potency,[4],inactive
O=S1(=O)c2cccc3cccc(c23)N1CCCN1CCN(c2ccc(F)cc2)CC1,outcome,[2],inactive
same,Potency,[6],inactive
same,Potency,[5],inactive
